In PubChem BioAssay (EPA / NIEHS) one finds outcome and AC50 data, which are given here for 8 compounds.

Each structure is given as a SMILES string. Inconclusive results are not listed. Calls of active or inactive are those of the source. How the source made its calls, unless noted: active means hit-call score of the fitted dose curve at least 0.9, where 1 is the maximum; inconclusive means response in the unintended direction; inactive means score below 0.9.

The target of assay [1] is Thyroid hormone receptor alpha (Rattus norvegicus) + Thyroid hormone receptor beta (Rattus norvegicus) (UniProt P18113+P63059). The assay can be described thus: TOX21_TR_LUC_GH3_Antagonist_Followup: Tox21 GH3 Thyroid Hormone Receptor Antagonism Luciferase Follow-Up Assay (AID 2283942). Summed up: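 In a GH3 luciferase reporter line, test chemicals spanning 92 uM to 5nM final are co-incubated 24 h with 1.0 nM T3. Activity is expressed as relative luminescence units and analysed relative to DMSO.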

A further assay deals with THRB (gene 7068) (UniProt P10828). The assay can be described thus: TOX21_TRB_COA_Antagonist_Followup_ratio: Tox21 Thyroid Hormone Receptor beta Antagonism through Coactivator Recruitment Follow-Up Assay, Ratio (AID 2283967). Summed up: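 Coactivator (SRC-2) recruitment to purified GST-TRβ ligand-binding domain is monitored by terbium-to-fluorescein energy transfer, emission ratio 520:495 nm. DMSO wells define 0% and T3 wells 100% activity.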

Assay [2] can be described thus: TOX21_TR_RXR_BLA_Antagonist_Followup_viability: Viability Assessment in the Tox21 Thyroid Hormone Receptor beta Retinoid X Receptor alpha (RXRa) Antagonism Beta-lactamase (BLA) Follow-Up Assay (AID 2283979). An outline of the steps: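 RXRa-UAS-bla HEK293T cells seeded 2,500/well in phenol red-free DMEM with 2% charcoal-stripped FBS, attached 5 h, then exposed to compounds at 11 concentrations in triplicate for 16 h at 37C/5% CO2. Viability read by CellTiter-Glo ATP luminescence; bidirectional fit versus DMSO.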

In another assay the target is THRA (gene 7067) (UniProt P10827). The assay can be described thus: TOX21_TRA_COA_Antagonist_Followup_ratio: Tox21 Thyroid Hormone Receptor alpha Antagonism through Coactivator Recruitment Follow-Up Assay, Ratio (AID 2283953). An outline of the steps: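 GST-TRα LBD 2.5 nM, BSA 0.10%, + cpd; then FITC-SRC-2 peptide 200 nM + Tb-anti-GST Ab 2 nM. TR-FRET ratio 520/495 nm. Norm: DMSO = 0%, T3 = 100%.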

A short description of assay [3]: TOX21_TRB_BLA_Antagonist_Followup_viability: Viability Assessment in the Tox21 Thyroid Hormone Receptor beta Antagonism Beta-lactamase (BLA) Follow-Up Assay (AID 2283961). Summed up:
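HEK293T cells with GAL4-human TRβ LBD and UAS-bla reporter, 3,000 cells/well in 2% charcoal-stripped FBS medium; 11-point concentrations in triplicate, 18 h at 37C. Viability from ATP by CellTiter-Glo luminescence, 30 min RT, same plates.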

The target in assay [4] is PGR (gene 5241) (UniProt P06401). As to the kind of experiment: TOX21_PR_BLA_Followup_Agonist_ratio: Tox21 HEK293 Progesterone Receptor (PR) Agonism Beta-lactamase Follow-Up Assay, Ratio (AID 2283933). An outline of the steps:
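Beta-lactamase reporter readout: ratio of cleaved (ch2) to uncleaved (ch1) substrate after 2 h room-temperature loading, following 16 h compound exposure at 37C. Cells were PR-UAS-bla HEK293T in 2% charcoal-stripped FBS medium. Viability was multiplexed by CellTiter-Glo.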

The target is the same in assay [5]. As to the kind of experiment: TOX21_PR_BLA_Followup_Antagonist_ratio: Tox21 HEK293 Progesterone Receptor (PR) Antagonism Beta-lactamase Follow-Up Assay, Ratio (AID 2283934).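 Further: PR-UAS-bla HEK293T cells stimulated with 1 nM R5020 agonist for 16 hr.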 An outline of the steps: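 Readout is the blue/green (ch2/ch1) substrate cleavage ratio after 2 hours at room temperature, following 16 hr co-treatment of PR-bla HEK293T cells with compound and 1nM promegestone. Multiplexed CellTiter-Glo viability flags cytotoxicity; DMSO baseline.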

Assay [6] in a line: TOX21_PR_BLA_Followup_Agonist_viability: Viability Assessment in the Tox21 HEK293 Progesterone Receptor (PR) Agonism Beta-lactamase Follow-Up Assay (AID 2283935).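 Further: signal loss means lower viability so actives are cytotoxic.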 Summed up:
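Run multiplexed with the beta-lactamase FRET read, this endpoint measures ATP by CellTiter-Glo luminescence (30 min, room temperature). PR-UAS-bla HEK293T cells received compound 6 hr after plating and were then incubated 16 hr at 37C in 2% stripped serum.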

Assay [7] is described as follows: TOX21_PR_BLA_Followup_Antagonist_viability: Viability Assessment in the Tox21 HEK293 Progesterone Receptor (PR) Antagonism Beta-lactamase Follow-Up Assay (AID 2283936).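 Further: cells exposed to compound with R5020 agonist for 16 h; hits lower the luminescence signal meaning cytotoxicity.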 An outline of the steps: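 PR-UAS-bla HEK293T cells in medium with 2% charcoal-stripped FBS were treated with compounds plus R5020 for 16 hr at 37C. After the beta-lactamase read, CellTiter-Glo was added to the same wells and luminescence read after 30 min at room temperature.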

Assay [8] concerns the target PGR (gene 5241) (UniProt P06401). As to the kind of experiment: TOX21_PR_LUC_Followup_Agonist: Tox21 HEK293 Progesterone Receptor (PR) Agonism Luciferase Follow-Up Assay (AID 2283937; active means hit-call score of the fitted dose curve at least 0.9, where 1 is the maximum; inactive means score below 0.9). Summed up: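 Agonism scored as luciferase induction over DMSO, read by ONE-Glo after 30 min at RT. Compounds were incubated 16 h at 37C on HEK293-PR-A-luc cells (3,000/well, pre-plated 5 h) previously grown 5 days in charcoal-stripped serum.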

The target is the same in assay [9]. As to the kind of experiment: TOX21_PR_LUC_Followup_Antagonist: Tox21 HEK293 Progesterone Receptor (PR) Antagonism Luciferase Follow-Up Assay (AID 2283938).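 Further: curve fitted upward as signal gain over DMSO baseline despite antagonist label.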 Summed up: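 HEK293-PR-A-luc cells, 3,000/well, preincubated 5 h at 37C before compound addition in DMSO; 16 h compound exposure at 37C. ONE-Glo luciferase luminescence read after 30 min at room temperature, fitted relative to DMSO baseline.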

Assay [10] can be described thus: TOX21_PR_LUC_Followup_Antagonist_viability: Viability Assessment in the Tox21 HEK293 Progesterone Receptor (PR) Antagonism Luciferase Follow-Up Assay (AID 2283940). Summed up: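 Viability counter-readout: cellular ATP measured by luciferase luminescence after 16 h compound exposure at 37C of HEK293-PR-A-luc cells, which had been cultured in charcoal-stripped serum and seeded 5 h beforehand.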

A short description of assay [11]: TOX21_PR_LUC_Followup_Agonist_viability: Viability Assessment in the Tox21 HEK293 Progesterone Receptor (PR) Agonism Luciferase Follow-Up Assay (AID 2283941).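 Further: loss of signal means cytotoxicity so actives lower viability.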 Summed up:
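Cytotoxicity counter-readout in the PR-A luciferase reporter line HEK293, with 16 h compound exposure at 37C after cells were cultured in charcoal-stripped serum. Cellular ATP quantified by CellTiter-Glo luminescence.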

Assay [12] is described as follows: CCTE_Harrill_HTTr_Viability_MCF7: CCTE's 6-hour Cell Viability Assessment for the High-Throughput Transcriptomics (HTTr) Platform, in MCF-7 cells cultured in DMEM + 10% fetal bovine serum, Harrill Lab (AID 2284010; active means hit-call score of the fitted dose curve at least 0.9, where 1 is the maximum; inactive means score below 0.9). An outline of the steps:
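Propidium iodide exclusion, imaged by high-content analysis, gauged viability after a six-hour exposure across eight concentrations. Cells were MCF-7 grown in DMEM with 10% fetal bovine serum; fits run in both directions against DMSO.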

Assay [13] can be described thus: CCTE_Harrill_HTTr_Apoptosis_MCF7: CCTE's 6-hour Apoptosis Assessment for the High-Throughput Transcriptomics (HTTr) Platform, in MCF-7 cells cultured in DMEM + 10% fetal bovine serum, Harrill Lab (AID 2284011; active means hit-call score of the fitted dose curve at least 0.9, where 1 is the maximum; inactive means score below 0.9). An outline of the steps:
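MCF-7 cells in DMEM + 10% FBS exposed 6 h to chemicals over an eight-point dilution series. Caspase-3/7 activation imaged by high-content CellEvent Green staining; fitted bidirectionally versus DMSO.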

The target of assay [14] is Nucleoli Translocation, AR (gene 367) (UniProt P10275). The assay can be described thus: UPITT_HCI_U2OS_AR_TIF2_Nucleoli_Antagonist: University of Pittsburgh U2OS Androgen Receptor-Transcriptional Intermediary Factor 2 (AR-TIF2) Antagonism High Content Imaging Assay for Nucleoli Translocation (AID 2283997). An outline of the steps: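 An antagonist-mode imaging screen: engineered U2OS (AR-RFP, TIF2-GFP) exposed to 20 uM compound, 0.2% DMSO. Activity reflects nucleolar red fluorescence change relative to DHT baseline.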

The target is the same in assay [15]. The assay can be described thus: UPITT_HCI_U2OS_AR_TIF2_Nucleoli_Agonist: University of Pittsburgh U2OS Androgen Receptor-Transcriptional Intermediary Factor 2 (AR-TIF2) Agonism High Content Imaging Assay for Nucleoli Translocation (AID 2283998). Summed up:
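U2OS cells expressing RFP-tagged human AR and GFP-tagged TIF2; red fluorescence in nucleoli quantified by high-content imaging. Primary screen at 20 uM final (0.2% DMSO); concentration-response 0.195–50 uM (0.5% DMSO), fitted upward versus DMSO.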

For assay [16], the target named is Ratio of Nucleoli Translocation and Cytoplasm, AR (gene 367) (UniProt P10275). As to the kind of experiment: UPITT_HCI_U2OS_AR_TIF2_Nucleoli_Cytoplasm_Ratio_Agonist: University of Pittsburgh U2OS Androgen Receptor-Transcriptional Intermediary Factor 2 (AR-TIF2) Agonism High Content Imaging Assay for Ratio of Nucleoli Translocation and Cytoplasm (AID 2284000).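 Further: hits raise the red nucleolar to cytoplasm ratio above vehicle.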 An outline of the steps: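 Primary screen at 20 uM final (0.2% DMSO), then triplicate confirmation and dose-response from 0.195 to 50 uM final (0.5% DMSO). Cells: U2OS with AR-RFP and TIF2-GFP. Endpoint is the nucleoli/cytoplasm red-fluorescence ratio, gain-of-signal vs DMSO.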
Chain of Ratio of Nucleoli Translocation and Cytoplasm, AR (gene 367) (P10275 whole entry, looked up): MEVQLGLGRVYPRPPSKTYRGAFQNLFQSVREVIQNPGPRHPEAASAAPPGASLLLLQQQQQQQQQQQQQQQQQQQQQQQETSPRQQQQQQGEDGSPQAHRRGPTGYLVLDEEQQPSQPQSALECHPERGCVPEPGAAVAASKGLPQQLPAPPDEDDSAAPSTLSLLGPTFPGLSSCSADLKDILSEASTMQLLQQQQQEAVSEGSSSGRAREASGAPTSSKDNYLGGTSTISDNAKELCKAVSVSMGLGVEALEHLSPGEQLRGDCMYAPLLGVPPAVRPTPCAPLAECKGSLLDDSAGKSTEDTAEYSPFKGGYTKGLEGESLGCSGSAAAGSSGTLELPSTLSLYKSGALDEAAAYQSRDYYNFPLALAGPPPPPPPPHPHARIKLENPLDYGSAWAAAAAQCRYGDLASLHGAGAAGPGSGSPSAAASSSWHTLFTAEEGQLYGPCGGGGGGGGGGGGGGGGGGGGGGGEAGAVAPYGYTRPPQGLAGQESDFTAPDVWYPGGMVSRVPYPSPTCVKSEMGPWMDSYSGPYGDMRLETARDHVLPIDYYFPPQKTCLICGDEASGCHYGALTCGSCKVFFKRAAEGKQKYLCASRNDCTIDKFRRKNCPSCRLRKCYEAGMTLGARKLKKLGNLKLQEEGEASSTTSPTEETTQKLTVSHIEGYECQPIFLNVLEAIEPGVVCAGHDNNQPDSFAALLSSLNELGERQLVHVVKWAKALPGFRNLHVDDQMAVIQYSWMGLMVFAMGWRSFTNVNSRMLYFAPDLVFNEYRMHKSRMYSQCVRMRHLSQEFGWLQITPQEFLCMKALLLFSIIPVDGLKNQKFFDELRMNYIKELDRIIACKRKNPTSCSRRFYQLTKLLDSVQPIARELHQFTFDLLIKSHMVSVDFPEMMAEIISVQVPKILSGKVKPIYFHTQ

Chain of PGR (gene 5241) (P06401 whole entry, looked up): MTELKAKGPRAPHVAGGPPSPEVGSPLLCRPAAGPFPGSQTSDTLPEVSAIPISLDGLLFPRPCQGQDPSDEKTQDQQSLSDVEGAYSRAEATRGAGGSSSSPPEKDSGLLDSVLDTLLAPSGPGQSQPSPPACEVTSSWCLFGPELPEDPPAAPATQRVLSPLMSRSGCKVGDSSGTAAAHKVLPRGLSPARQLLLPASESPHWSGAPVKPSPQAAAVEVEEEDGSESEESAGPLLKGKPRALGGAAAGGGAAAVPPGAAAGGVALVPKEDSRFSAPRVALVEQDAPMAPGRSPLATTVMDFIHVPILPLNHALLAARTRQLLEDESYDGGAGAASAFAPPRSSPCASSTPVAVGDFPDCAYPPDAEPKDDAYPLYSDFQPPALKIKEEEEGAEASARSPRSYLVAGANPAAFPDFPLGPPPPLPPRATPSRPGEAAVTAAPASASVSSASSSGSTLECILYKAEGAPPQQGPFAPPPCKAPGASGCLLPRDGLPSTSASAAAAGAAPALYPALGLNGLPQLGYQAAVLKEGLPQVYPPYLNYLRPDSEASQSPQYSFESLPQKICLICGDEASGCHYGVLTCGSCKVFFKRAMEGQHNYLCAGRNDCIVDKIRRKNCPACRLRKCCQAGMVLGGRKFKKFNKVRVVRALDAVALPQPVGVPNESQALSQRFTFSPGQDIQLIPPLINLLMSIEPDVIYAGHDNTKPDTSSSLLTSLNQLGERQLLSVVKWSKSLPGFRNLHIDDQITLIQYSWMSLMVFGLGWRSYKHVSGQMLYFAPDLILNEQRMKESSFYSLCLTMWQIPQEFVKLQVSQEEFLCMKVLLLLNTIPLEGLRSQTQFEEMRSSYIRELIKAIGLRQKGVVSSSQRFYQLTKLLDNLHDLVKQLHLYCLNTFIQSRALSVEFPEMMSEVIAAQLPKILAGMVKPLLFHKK
Chain of Nucleoli Translocation, AR (gene 367) (P10275 whole entry, looked up): as the sequence (P10275 whole entry, looked up) above
Chain of THRB (gene 7068) (P10828 whole entry, looked up, the tested form may be a part): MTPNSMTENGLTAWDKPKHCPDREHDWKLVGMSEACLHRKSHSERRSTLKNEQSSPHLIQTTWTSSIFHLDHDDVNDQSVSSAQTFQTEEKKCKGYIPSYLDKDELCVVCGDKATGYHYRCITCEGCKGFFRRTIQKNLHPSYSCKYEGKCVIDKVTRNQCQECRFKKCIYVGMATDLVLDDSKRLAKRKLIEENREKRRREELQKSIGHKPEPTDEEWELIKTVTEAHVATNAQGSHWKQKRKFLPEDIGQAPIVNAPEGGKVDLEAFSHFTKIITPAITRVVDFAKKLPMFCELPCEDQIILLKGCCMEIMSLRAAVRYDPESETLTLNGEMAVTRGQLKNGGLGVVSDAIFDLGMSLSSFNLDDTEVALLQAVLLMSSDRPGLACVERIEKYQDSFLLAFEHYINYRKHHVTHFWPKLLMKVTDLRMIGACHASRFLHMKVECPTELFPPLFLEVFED
Chain of THRA (gene 7067) (P10827 whole entry, looked up, the tested form may be a part): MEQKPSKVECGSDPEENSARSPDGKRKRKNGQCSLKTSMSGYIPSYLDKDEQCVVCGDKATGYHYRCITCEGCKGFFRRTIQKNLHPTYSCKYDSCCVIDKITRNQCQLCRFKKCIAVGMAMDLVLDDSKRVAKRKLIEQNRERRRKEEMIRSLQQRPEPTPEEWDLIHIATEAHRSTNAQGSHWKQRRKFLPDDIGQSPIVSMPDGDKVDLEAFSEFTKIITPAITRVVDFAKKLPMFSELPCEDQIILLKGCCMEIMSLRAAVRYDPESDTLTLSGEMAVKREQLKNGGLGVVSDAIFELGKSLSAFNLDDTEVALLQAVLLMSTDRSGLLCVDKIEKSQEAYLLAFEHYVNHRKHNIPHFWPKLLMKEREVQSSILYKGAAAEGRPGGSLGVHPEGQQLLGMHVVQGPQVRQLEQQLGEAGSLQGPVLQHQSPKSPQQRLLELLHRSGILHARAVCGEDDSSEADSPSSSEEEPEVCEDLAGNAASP

Turning to `Cc1nc2ccc(CN(C)c3ccc(C(=O)N[C@@H](CCC(=O)O)C(=O)O)s3)cc2c(=O)[nH]1`, the outcome (in [1]; in the assay with THRB (gene 7068); in assay [2]) was inactive.
The term AC50 denotes the midpoint of the concentration-response curve, whichever way the signal moves. Consider `Cc1ccc(Nc2nccc(N(C)c3ccc4c(C)n(C)nc4c3)n2)cc1S(N)(=O)=O`, for which the AC50 in [1] is 31.3 µM (active); in [3] it was 19.2 µM (active); with THRB (gene 7068), 19.2 µM (active). Moreover, the outcome (with THRA (gene 7067); in assay [2]) was inactive.
Regarding `CC(C)(C)C(O)/C=C/c1ccc2c(c1)OCO2` (configuration not stated), the result (with PGR (gene 5241) [4]; in the assay with PGR (gene 5241) [5]; in assay [6]; in [7]; in the assay with PGR (gene 5241) [8]; in the assay with PGR (gene 5241) [9]) was inactive. In addition, the call in assay [10] and in assay [11] was inactive.
With `CC(=O)O[C@@H]1CC2C3CCc4cc(OC(=O)c5ccccc5)ccc4C3CCC2(C)[C@H]1OC(C)=O` (some centres not stated), the result (with PGR (gene 5241) [4]; in assay [6]; in assay [7]; in [10]; in assay [11]) was inactive. Moreover, the half-maximal activity concentration (AC50) was 5.65 µM (active) with PGR (gene 5241) [5], 20.1 µM (active) with PGR (gene 5241) [8] and 1.05 µM (active) in the assay with PGR (gene 5241) [9].
Consider `O=CO`, for which the outcome in assay [12] and in [13] was inactive.
On to `CCCCC(C)=O`, for which the compound was classed as inactive in assay [14], in assay [15], in assay [16], in assay [12] and in assay [13].
In the case of `COC(=O)C1=C(C)NC(C)=C(C(=O)OC(C)C)C1c1cccc2nonc12` (configuration not stated), the outcome (in the assay with PGR (gene 5241) [4]; in assay [6]; in assay [7]; with PGR (gene 5241) [8]; in assay [10]; in assay [11]) was inactive. The AC50 in the assay with PGR (gene 5241) [5] is 19.4 µM (active); with PGR (gene 5241) [9] it was 18.1 µM (active).
As to `CC(=O)OCC(=O)[C@@]1(O)CC[C@H]2[C@@H]3CCC4=CC(=O)CC[C@]4(C)[C@H]3C(=O)C[C@@]21C`, the result (with PGR (gene 5241) [4]; with PGR (gene 5241) [5]; in assay [6]; in [7]; with PGR (gene 5241) [8]; in the assay with PGR (gene 5241) [9]) was inactive. Moreover, the compound was called inactive in assay [10] and in [11].
